ChEMBL document CHEMBL1961873, “Compounds: GSK PKIS; Assays: Nanosyn kinase panel” (2012)

Legend:
[1] = molecular target: Leukocyte tyrosine kinase receptor (Homo sapiens) (UniProt P29376); settings: at 1 µM;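 note: each value is the mean inhibition of LTK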
[2] = molecular target: Tyrosine-protein kinase Lyn (Homo sapiens) (UniProt P07948); settings: at 0.1 µM
[3] = molecular target: Tyrosine-protein kinase Lyn (Homo sapiens) (UniProt P07948); settings: at 1 µM
[4] = molecular target: Tyrosine-protein kinase Lyn (Homo sapiens) (UniProt P07948); settings: at 0.1 µM; remark: listed apart in the source
[5] = molecular target: Tyrosine-protein kinase Lyn (Homo sapiens) (UniProt P07948); settings: at 1 µM; remark: listed apart in the source
[6] = molecular target: T1, Tyrosine-protein kinase Mer (Homo sapiens) (UniProt Q12866); settings: at 0.1 µM
T1 sequence (whole entry): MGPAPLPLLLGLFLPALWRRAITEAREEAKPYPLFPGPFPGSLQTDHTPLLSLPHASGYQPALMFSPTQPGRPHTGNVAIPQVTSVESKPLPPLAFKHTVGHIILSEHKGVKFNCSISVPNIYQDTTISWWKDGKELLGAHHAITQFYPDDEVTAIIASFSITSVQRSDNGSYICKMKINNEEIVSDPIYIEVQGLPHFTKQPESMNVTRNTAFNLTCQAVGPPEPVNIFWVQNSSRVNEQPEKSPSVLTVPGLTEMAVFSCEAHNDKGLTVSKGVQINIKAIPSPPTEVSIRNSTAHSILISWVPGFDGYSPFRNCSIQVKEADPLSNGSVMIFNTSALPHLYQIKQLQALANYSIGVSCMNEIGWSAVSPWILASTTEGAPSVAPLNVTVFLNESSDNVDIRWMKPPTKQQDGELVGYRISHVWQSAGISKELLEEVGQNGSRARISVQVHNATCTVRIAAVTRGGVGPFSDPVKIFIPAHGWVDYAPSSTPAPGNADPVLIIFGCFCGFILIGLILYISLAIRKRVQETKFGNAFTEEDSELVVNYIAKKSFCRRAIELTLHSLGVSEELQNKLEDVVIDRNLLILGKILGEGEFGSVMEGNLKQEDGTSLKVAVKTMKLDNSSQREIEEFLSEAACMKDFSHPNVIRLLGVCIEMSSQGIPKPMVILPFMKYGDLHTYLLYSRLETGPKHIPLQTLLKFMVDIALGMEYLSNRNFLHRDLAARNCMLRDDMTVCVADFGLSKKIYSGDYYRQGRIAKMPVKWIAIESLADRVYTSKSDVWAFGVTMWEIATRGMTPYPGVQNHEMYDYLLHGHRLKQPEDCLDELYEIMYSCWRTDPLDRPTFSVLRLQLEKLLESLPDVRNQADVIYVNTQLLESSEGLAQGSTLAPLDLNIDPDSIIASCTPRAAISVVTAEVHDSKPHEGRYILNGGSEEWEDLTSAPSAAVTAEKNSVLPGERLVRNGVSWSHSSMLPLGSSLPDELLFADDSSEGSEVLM

[7] = molecular target: T1, Tyrosine-protein kinase Mer (Homo sapiens); settings: at 1 µM
[8] = molecular target: Hepatocyte growth factor receptor (Homo sapiens) (UniProt P08581); settings: at 0.1 µM
[9] = molecular target: Hepatocyte growth factor receptor (Homo sapiens) (UniProt P08581); settings: at 1 µM
[10] = molecular target: T2, Muscle, skeletal receptor tyrosine-protein kinase (Homo sapiens) (UniProt O15146); settings: at 0.1 µM;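 note: values are mean inhibition of MuSK from the GSK PKIS kinase screening panel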
T2 sequence (whole entry): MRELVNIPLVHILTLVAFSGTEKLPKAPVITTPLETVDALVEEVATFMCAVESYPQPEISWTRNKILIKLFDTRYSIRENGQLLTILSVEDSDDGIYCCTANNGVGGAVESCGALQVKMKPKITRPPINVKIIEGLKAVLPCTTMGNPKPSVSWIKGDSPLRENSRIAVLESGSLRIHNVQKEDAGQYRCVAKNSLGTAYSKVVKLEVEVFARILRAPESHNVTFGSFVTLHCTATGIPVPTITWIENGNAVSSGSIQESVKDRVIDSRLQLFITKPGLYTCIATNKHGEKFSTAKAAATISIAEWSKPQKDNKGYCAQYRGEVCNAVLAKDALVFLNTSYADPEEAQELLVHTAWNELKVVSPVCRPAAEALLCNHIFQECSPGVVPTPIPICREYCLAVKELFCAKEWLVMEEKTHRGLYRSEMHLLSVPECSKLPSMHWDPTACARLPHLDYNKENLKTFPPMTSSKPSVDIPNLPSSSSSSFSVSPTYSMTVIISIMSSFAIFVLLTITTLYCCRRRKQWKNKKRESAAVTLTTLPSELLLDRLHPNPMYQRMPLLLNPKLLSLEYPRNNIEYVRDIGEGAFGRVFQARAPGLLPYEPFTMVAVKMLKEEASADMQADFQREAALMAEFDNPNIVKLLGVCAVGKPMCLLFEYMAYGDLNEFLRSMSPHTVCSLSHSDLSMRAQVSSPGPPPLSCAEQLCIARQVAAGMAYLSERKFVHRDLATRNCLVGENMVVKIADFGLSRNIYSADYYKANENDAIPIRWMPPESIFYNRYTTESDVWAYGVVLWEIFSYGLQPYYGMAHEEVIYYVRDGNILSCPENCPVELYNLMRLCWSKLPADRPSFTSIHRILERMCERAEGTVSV

Sequence of Tyrosine-protein kinase Lyn (Homo sapiens) (P07948 2-512 limits assumed): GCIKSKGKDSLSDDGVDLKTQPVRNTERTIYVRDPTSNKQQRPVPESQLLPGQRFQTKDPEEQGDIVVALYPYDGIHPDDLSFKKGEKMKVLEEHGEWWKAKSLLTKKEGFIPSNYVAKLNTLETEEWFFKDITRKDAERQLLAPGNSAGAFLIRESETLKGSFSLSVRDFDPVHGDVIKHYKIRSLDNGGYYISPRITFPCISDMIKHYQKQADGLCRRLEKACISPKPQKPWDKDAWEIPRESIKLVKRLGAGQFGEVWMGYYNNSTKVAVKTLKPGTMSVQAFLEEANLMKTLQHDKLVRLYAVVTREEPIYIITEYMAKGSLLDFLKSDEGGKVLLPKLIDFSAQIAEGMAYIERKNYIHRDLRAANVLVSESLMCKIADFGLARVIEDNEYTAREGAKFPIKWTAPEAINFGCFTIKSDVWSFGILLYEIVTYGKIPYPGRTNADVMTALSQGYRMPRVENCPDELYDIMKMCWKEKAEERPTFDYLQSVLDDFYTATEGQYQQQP
Sequence of Leukocyte tyrosine kinase receptor (Homo sapiens) (P29376 whole entry): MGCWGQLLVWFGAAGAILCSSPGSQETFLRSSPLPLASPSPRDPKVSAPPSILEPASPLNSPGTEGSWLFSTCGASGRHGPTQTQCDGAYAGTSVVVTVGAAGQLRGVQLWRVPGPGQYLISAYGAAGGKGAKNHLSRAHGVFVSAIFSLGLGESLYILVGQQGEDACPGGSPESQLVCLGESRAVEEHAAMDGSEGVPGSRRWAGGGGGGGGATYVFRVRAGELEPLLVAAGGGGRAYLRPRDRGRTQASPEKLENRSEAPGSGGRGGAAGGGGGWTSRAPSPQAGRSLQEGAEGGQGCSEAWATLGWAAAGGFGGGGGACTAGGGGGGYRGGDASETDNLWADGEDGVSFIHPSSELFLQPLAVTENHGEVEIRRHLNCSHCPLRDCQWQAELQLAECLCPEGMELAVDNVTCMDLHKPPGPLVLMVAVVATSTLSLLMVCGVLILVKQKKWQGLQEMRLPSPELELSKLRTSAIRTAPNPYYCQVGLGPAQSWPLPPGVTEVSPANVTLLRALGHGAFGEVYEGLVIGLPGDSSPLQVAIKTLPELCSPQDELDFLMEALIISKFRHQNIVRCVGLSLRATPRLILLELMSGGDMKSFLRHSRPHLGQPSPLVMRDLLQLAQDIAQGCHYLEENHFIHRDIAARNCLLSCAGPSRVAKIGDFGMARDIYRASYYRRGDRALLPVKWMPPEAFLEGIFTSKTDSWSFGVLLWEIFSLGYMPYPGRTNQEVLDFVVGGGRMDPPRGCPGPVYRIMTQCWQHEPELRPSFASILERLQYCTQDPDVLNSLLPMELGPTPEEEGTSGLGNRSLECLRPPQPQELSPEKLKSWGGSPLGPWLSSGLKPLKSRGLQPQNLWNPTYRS
Sequence of Hepatocyte growth factor receptor (Homo sapiens) (P08581 whole entry): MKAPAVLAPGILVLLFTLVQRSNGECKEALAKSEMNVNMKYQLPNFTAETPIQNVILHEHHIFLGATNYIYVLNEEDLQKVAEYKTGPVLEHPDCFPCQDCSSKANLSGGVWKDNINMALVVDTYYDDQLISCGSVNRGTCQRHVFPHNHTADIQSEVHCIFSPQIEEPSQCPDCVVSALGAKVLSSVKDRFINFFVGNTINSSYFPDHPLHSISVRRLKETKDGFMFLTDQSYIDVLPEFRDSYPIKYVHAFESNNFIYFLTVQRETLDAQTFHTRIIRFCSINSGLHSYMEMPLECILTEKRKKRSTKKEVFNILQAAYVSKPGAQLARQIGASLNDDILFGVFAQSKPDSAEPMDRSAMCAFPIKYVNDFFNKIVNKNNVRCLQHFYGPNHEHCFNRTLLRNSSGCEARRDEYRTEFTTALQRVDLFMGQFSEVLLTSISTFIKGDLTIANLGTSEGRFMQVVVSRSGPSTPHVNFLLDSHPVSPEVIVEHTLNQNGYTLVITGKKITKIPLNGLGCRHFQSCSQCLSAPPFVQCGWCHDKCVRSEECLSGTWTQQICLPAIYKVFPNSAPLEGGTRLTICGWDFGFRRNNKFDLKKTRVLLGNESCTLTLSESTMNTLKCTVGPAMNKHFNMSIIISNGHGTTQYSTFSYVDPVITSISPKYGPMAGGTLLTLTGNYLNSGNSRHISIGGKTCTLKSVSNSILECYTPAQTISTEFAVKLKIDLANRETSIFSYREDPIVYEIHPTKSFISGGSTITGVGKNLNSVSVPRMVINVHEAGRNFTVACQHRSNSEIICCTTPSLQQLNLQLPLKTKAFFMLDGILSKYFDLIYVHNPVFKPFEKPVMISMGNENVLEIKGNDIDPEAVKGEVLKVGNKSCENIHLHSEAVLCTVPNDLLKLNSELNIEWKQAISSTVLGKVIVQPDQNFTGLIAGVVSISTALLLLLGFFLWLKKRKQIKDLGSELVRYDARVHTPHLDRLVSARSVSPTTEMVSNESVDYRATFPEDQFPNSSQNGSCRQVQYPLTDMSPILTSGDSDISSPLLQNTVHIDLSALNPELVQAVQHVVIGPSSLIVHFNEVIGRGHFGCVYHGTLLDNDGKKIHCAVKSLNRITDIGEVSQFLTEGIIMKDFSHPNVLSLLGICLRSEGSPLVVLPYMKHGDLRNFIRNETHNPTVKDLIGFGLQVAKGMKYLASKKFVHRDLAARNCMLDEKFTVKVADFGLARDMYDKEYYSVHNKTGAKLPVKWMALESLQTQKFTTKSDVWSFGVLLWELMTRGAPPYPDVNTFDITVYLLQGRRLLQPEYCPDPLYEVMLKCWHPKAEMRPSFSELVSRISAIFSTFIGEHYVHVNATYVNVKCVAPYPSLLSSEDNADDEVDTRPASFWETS

Structure (SMILES)	inhibition [1] [%]	inhibition [2] [%]	inhibition [3] [%]	inhibition [4] [%]	inhibition [5] [%]	inhibition [6] [%]	inhibition [7] [%]	inhibition [8] [%]	inhibition [9] [%]	inhibition [10] [%]
CCS(=O)(=O)c1ccc(OC)c(Nc2ncc(-c3cccc(F)c3)o2)c1	6.89	32.5	78.7	26.3	75.4	2.9	9.7	6.73	5.27	3.58
CC1=C(C(=O)Nc2ccc3[nH]ncc3c2)C(c2ccc(F)cc2)N=C(c2ccc(C(F)(F)F)nc2)N1 (stereo not given)	3.48	2.25	5.17	0.9	3.68	1.51	2.57	3.67	2.53	2.32
Cc1nnc(-c2cccc(-c3ccc(C(=O)NCC4CC4)cc3)c2)o1	4.76	7.2	5.98	3.09	5.48	0.22	0.56	3.78	7.87	2.8
CCS(=O)(=O)c1ccc(OC)c(Nc2ncc(-c3cccc(C(C)=O)c3)o2)c1	3.34	11.3	45.5	7.74	40.8	1.15	2.12	1.95	7.9	2.82
CN(C)CCNC(=O)Nc1ccc(N(C)c2ccnc(Nc3ccc(CS(C)(=O)=O)cc3)n2)cc1	10.1	5.57	9.57	2.36	7.59	0.57	4.35	5.93	25.4	3.67
CNC(=O)c1sc(-n2cnc3cc(OC)c(OC)cc32)cc1OCc1ccccc1C(F)(F)F	3.95	3.05	8.91	4.12	7.2	0.56	2.64	1.53	3.89	2.71
Cc1cc(O)cc(C)c1/C=C/c1cncc(C(N)=O)c1	3.91	14.8	61	10.4	57	1.5	2.49	0.96	6.76	3.77
COc1cc2c(cc1Nc1nc(Nc3cccc(F)c3C(N)=O)c3cc[nH]c3n1)N(C(=O)CN1CCN(C(C)C)CC1)CC2	80.7	0.63	-0.57	-1.56	-0.54	1.98	3.27	5.94	1.99	1.22
